These results are taken from publication PMC4336329 (PLoS ONE, 2015).

Hit rate of the full screen: of about 310,000 compounds, about 14,000 (4.5%) showed an effect of 50% or more. Effects have a minus sign here. This excerpt belongs to a sample that is enriched for strong results.
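Further: peak tail current of the secondary pulse compared with the same well before compound.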

human ether-à-go-go-related gene (hERG) potassium channel, sequence (Q12809 whole entry, looked up): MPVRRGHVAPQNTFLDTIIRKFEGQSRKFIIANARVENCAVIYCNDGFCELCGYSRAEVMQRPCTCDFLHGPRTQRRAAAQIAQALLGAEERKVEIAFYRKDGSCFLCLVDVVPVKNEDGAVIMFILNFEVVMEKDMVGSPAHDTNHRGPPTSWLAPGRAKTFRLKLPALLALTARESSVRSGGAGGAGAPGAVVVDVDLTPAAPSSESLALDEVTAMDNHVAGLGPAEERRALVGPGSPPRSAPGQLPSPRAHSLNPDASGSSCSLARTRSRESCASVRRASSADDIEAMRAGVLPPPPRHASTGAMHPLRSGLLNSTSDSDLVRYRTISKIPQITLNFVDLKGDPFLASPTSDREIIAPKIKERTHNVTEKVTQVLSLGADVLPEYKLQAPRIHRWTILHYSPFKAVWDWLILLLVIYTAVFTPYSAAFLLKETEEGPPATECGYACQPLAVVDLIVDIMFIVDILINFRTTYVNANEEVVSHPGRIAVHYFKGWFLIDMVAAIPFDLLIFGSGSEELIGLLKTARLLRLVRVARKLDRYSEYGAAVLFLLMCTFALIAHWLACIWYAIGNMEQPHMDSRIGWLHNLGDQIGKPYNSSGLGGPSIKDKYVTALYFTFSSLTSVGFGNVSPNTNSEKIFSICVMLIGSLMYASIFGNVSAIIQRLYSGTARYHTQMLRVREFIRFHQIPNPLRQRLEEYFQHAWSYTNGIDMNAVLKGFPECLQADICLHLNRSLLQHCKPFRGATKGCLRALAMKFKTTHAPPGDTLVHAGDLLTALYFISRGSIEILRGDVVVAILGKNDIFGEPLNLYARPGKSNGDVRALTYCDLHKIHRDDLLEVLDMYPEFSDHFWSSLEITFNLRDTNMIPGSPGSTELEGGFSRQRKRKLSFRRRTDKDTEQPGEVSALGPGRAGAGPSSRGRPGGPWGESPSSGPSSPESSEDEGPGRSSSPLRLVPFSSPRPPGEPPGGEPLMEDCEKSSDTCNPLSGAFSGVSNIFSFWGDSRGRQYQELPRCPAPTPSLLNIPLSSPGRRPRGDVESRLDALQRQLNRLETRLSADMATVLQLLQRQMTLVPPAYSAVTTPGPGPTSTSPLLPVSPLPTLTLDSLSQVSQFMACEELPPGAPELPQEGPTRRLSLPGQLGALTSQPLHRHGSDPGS

The assay has as its target human ether-à-go-go-related gene (hERG) potassium channel (human, UniProt Q12809). The assay is described as follows: primary screen, population patch clamp on CHO cells stably expressing hERG; higher = less effect of the substance.
In the case of `CC(=O)Nc1ccc(CN(C)CC2CCCN(CCc3cccc(C(F)(F)F)c3)C2)cc1` (stereo not shown), the “hERG current change (%, negative = inhibition) at 10uM” value is reported as -68.4%.

Turning to `O=C(Nc1ccc(Oc2ccccc2)nc1)C1CCN(Cc2cccc(F)c2)CC1`, the “hERG current change (%, negative = inhibition) at 10uM” value is recorded as -49.8%.

Turning to `Nc1nc(SCC(=O)NCc2ccco2)[nH]c(=O)c1-c1ccccc1`, the “hERG current change (%, negative = inhibition) at 10uM” value is 22.3%.

Turning to `COc1cccc(NC(=O)CSc2nc3scc(C)c3c(=O)[nH]2)c1`, the “hERG current change (%, negative = inhibition) at 10uM” value was 10.5%.

With `O=C(N/N=C/c1cc([N+](=O)[O-])ccc1O)c1cccc(N2CCCC2=O)c1`, the “hERG current change (%, negative = inhibition) at 10uM” value is reported as 3.22%.

In the case of `CS(=O)(=O)O.OC(CCN1CCCCC1)(c1ccccc1)c1ccccc1`, the “hERG current change (%, negative = inhibition) at 10uM” value was -36.2%.

Regarding `Cc1oc(-c2cc(F)ccc2F)nc1CN1CCC(C(=O)N2CCOCC2)CC1`, the “hERG current change (%, negative = inhibition) at 10uM” value is -42.8%.

Take `Clc1ccc(OCCCCCN2CCCC2)c(Br)c1`: the “hERG current change (%, negative = inhibition) at 10uM” value is -62.3%.

In the case of `CC1CCN(CCOCCOc2ccccc2-c2ccccc2)CC1`, the “hERG current change (%, negative = inhibition) at 10uM” value was -57.2%.

On to `COc1cccc(C(=O)NC2CC3CCC(C2)N3Cc2ccccc2)c1` (stereo not shown), for which the “hERG current change (%, negative = inhibition) at 10uM” value stood at -28.7%.

Turning to `CCOC(=O)Cc1csc(NC(=O)COc2ccc3c(c2)CCC3)n1`, the “hERG current change (%, negative = inhibition) at 10uM” value is -1.14%.

For the compound `COc1ccc(C2C(C(=O)N3CCN(c4ccccn4)CC3)CC(=O)N2c2ccc(OC)cc2)cc1` (stereo not shown), the “hERG current change (%, negative = inhibition) at 10uM” value was -78.7%.

For `Cc1nc2ccccc2nc1N1CCOCC1`, the “hERG current change (%, negative = inhibition) at 10uM” value is recorded as 5.42%.

With `CCOC(=O)C1(CCOc2ccccc2)CCN(Cc2cnc(C)[nH]2)CC1`, the “hERG current change (%, negative = inhibition) at 10uM” value amounted to -48.3%.

Take `CCn1ncc(Br)c1C(=O)NC(C)c1ccccc1` (stereo not shown): the “hERG current change (%, negative = inhibition) at 10uM” value is recorded as 3.91%.

Take `COc1cc(/C=N/NC(=O)c2cc3ccccc3cc2O)ccc1OCCN1CCCCC1`: the “hERG current change (%, negative = inhibition) at 10uM” value was -65.9%.

With `O=C(CN1C(=O)c2ccccc2C1=O)N1CCN(c2nnc(-c3ccccc3)c3ccccc23)CC1`, the “hERG current change (%, negative = inhibition) at 10uM” value is 5.5%.

Regarding `COc1ccc(N2CCN(Cc3nc(-c4ccccc4)no3)CC2)cc1`, the “hERG current change (%, negative = inhibition) at 10uM” value was 8.23%.

On to `COc1cc(/C=N/NC(=O)CN2CCOCC2)ccc1OCc1ccccc1`, for which the “hERG current change (%, negative = inhibition) at 10uM” value is 5.45%.

As to `O=C(Nc1ccc(Cl)cc1)N(Cc1cccs1)Cc1cccs1`, the “hERG current change (%, negative = inhibition) at 10uM” value is 0.899%.

As for `CSc1ccc(CN2CCN(Cc3ccccc3)C(CCO)C2)cc1` (stereo not shown), the “hERG current change (%, negative = inhibition) at 10uM” value is given as -56.8%.

On to `COc1ccc(CCNCCC(=O)Nc2c(C)cc(C)cc2C)cc1OC.Cl`, for which the “hERG current change (%, negative = inhibition) at 10uM” value is recorded as -13.8%.

With `CC(=O)c1cccc([N+](=O)[O-])c1`, the “hERG current change (%, negative = inhibition) at 10uM” value was 17.7%.

Consider `Cc1[nH]c2ccccc2c1CCCO`, for which the “hERG current change (%, negative = inhibition) at 10uM” value stood at 10.7%.

For the compound `COc1ccc(-c2cnnc(N/N=C/c3ccc(O)c(OC)c3)n2)cc1`, the “hERG current change (%, negative = inhibition) at 10uM” value was -50.1%.

As for `COc1ccc(CNC(=O)N2CCN(c3ccc(F)cc3)CC2)cc1`, the “hERG current change (%, negative = inhibition) at 10uM” value is on record as -6.24%.

For the compound `Clc1ccc(/C=N/N2CCCCC2)cc1`, the “hERG current change (%, negative = inhibition) at 10uM” value was 7.36%.

For the compound `Cc1ccc(C(=O)N/C(=C\c2ccco2)C(=O)NCCCN2CCOCC2)cc1C`, the “hERG current change (%, negative = inhibition) at 10uM” value was -12.7%.

With `COc1cc(C2C(C(=O)c3ccco3)=C(O)C(=O)N2CC2CCCO2)ccc1O` (stereo not shown), the “hERG current change (%, negative = inhibition) at 10uM” value is listed as 2.25%.

As for `COc1ccc(CC(=O)O/N=C(\N)Cc2ccc([N+](=O)[O-])cc2)cc1`, the “hERG current change (%, negative = inhibition) at 10uM” value is recorded as -46.5%.

For the compound `Cc1ccc(CN(C)C(=O)c2c(C)nn(-c3ccccc3)c2C)cc1`, the “hERG current change (%, negative = inhibition) at 10uM” value was 8.12%.

With `COc1ccc(N2CCN(C(=O)c3cn(CC4CCCCC4)nn3)CC2)cc1`, the “hERG current change (%, negative = inhibition) at 10uM” value is -14.3%.

On to `CN(C(=O)COC(=O)C12CC3CC(CC(C3)C1)C2)c1c(N)n(Cc2ccccc2)c(=O)[nH]c1=O`, for which the “hERG current change (%, negative = inhibition) at 10uM” value is on record as 7.54%.

For `Clc1ccc(-c2ccc(/C=N/Nc3nncc(-c4ccccc4)n3)o2)cc1`, the “hERG current change (%, negative = inhibition) at 10uM” value came to 20.8%.

For the compound `Cl.O=C(CN1CCCCC1)c1ccc(F)cc1`, the “hERG current change (%, negative = inhibition) at 10uM” value is 1.94%.

Regarding `O=C(NCCNc1nccc(C(F)(F)F)n1)c1cccc(C(F)(F)F)c1`, the “hERG current change (%, negative = inhibition) at 10uM” value is -8.47%.

Take `Cc1cc(C)c2cccc(N)c2n1`: the “hERG current change (%, negative = inhibition) at 10uM” value is given as 20.7%.

With `CCOc1cc(N2CCOCC2)c(OCC)cc1NC(=O)CN1C(=O)N(C)C2(CCCCC2)C1=O`, the “hERG current change (%, negative = inhibition) at 10uM” value was -23.5%.

Turning to `N=c1c2ccccc2nc2n1CCCCCCCCCCC2`, the “hERG current change (%, negative = inhibition) at 10uM” value is reported as -62%.

In the case of `Cc1cc(=O)oc2c(C)c(OCC(=O)Nc3cccnc3)ccc12`, the “hERG current change (%, negative = inhibition) at 10uM” value is recorded as -25.3%.

As to `COc1ccccc1NC(=O)CN1C(=O)NC2(CCCCCCC2)C1=O`, the “hERG current change (%, negative = inhibition) at 10uM” value came to 1.08%.

As for `COc1cc(NC(=O)c2ccc3snnc3c2)cc(OC)c1`, the “hERG current change (%, negative = inhibition) at 10uM” value is reported as 13.5%.

`COc1ccccc1C(=O)OCC(=O)Nc1ccc(OC(F)F)cc1`: the “hERG current change (%, negative = inhibition) at 10uM” value is -32.2%.

On to `O=C(Nc1ccc(S(=O)(=O)NCC2CCCO2)cc1)c1ccccc1` (stereo not shown), for which the “hERG current change (%, negative = inhibition) at 10uM” value is on record as 2.19%.

Consider `Cc1ccc(C(=O)N/C(=C/c2ccco2)C(=O)NCc2ccco2)cc1`, for which the “hERG current change (%, negative = inhibition) at 10uM” value worked out at -12%.

Regarding `COc1ccc(N(CC(=O)NCc2ccc3c(c2)OCO3)C(=O)c2csnn2)cc1`, the “hERG current change (%, negative = inhibition) at 10uM” value is given as -13.6%.

For `O=C(O)c1ccccc1OCc1ccccc1Cl`, the “hERG current change (%, negative = inhibition) at 10uM” value is given as 6.55%.

For the compound `COc1cc(C(=O)NC(C)c2cnn(-c3ccccc3C)c2C)cc(OC)c1OC` (stereo not shown), the “hERG current change (%, negative = inhibition) at 10uM” value is on record as -51%.

Regarding `CC1(C)Cc2c(sc(NC(=O)c3ccc(S(=O)(=O)N4CCCCCC4)cc3)c2C#N)C(C)(C)N1`, the “hERG current change (%, negative = inhibition) at 10uM” value is -65.8%.

On to `CC(C)N(C(=O)Cn1c(SCC(=O)NCc2ccc3c(c2)OCO3)nc2ccccc21)C(C)C`, for which the “hERG current change (%, negative = inhibition) at 10uM” value is -34.1%.

In the case of `Cc1nnc(SCC(=O)N2CCN(S(=O)(=O)c3ccc(Cl)cc3)CC2)n(N)c1=O`, the “hERG current change (%, negative = inhibition) at 10uM” value is -19%.

In the case of `Cc1ccc(C(C)(C)C)c(OCCCn2ccnc2)c1.O=C(O)C(=O)O`, the “hERG current change (%, negative = inhibition) at 10uM” value was -16.6%.

Turning to `COc1ccccc1NC(=O)CN1CCN(CC(=O)Nc2ccc3c(c2)OCCO3)CC1`, the “hERG current change (%, negative = inhibition) at 10uM” value is reported as -34.4%.

In the case of `COc1ccc(/C(N)=N/O)cc1O`, the “hERG current change (%, negative = inhibition) at 10uM” value is 5.51%.

With `CCOC(=O)c1cc2c(=O)n3ccccc3nc2n(CCOC)c1=NC(=O)c1ccncc1`, the “hERG current change (%, negative = inhibition) at 10uM” value is on record as -51.3%.

As to `CCn1c(SCC(=O)Nc2cc(C)nn2-c2ccccc2)nnc1-c1cccs1`, the “hERG current change (%, negative = inhibition) at 10uM” value is recorded as -12.9%.

For `N#Cc1ccsc1NC(=O)CN1CCCCC1`, the “hERG current change (%, negative = inhibition) at 10uM” value was -5.6%.

For the compound `COc1nnc(-c2ccc(N3CCOCC3)c(NC(=O)c3ccc(C)cc3)c2)c2ccccc12`, the “hERG current change (%, negative = inhibition) at 10uM” value was -68.9%.
